Assay results reported in PubChem BioAssay (EPA / NIEHS).
Calls of active or inactive are those of the source. How the source made its calls: active means hit-call score of the fitted dose curve at least 0.9, where 1 is the maximum; inactive means score below 0.9.

Tests used:
[1] = read-out: Human Leukocyte Antigen - DR isotype (HLADR), HLA-DRA (gene 3122); assay: BSK_CASM3C_HLADR: BioMAP Diversity Plus: CASM3C Assay for Human Leukocyte Antigen - DR isotype (HLADR) Biomarker Activity (AID 2283043); details: primary human coronary artery smooth muscle cells; actives raise or lower the signal;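 further: cell-surface HLA-DR protein level quantified by ELISA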
[2] = read-out: Macrophage colony-stimulating factor (MCSF), CSF1 (gene 1435); assay: BSK_CASM3C_MCSF: BioMAP Diversity Plus: CASM3C Assay for Macrophage colony-stimulating factor (MCSF) Biomarker Activity (AID 2283044); details: primary human coronary artery smooth muscle cells; actives raise or lower the signal;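 further: M-CSF protein amount quantified by ELISA after 24 h exposure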
[3] = read-out: Low-density lipoprotein receptor (LDLR), LDLR (gene 3949); assay: BSK_CASM3C_LDLR: BioMAP Diversity Plus: CASM3C Assay for Low-density lipoprotein receptor (LDLR) Biomarker Activity (AID 2283045); details: primary human coronary artery smooth muscle cells; actives raise or lower the signal;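 further: LDLR protein level on the cell surface quantified by ELISA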
[4] = read-out: Monocyte Chemoattractant Protein-1 (MCP1), CCL2 (gene 6347); assay: BSK_CASM3C_MCP1: BioMAP Diversity Plus: CASM3C Assay for Monocyte Chemoattractant Protein-1 (MCP1) Biomarker Activity (AID 2283046); details: primary human coronary artery smooth muscle cells; actives raise or lower the signal;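 further: MCP-1 level quantified by ELISA 24 h after dosing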
[5] = BSK_CASM3C_Proliferation: Cell Proliferation Assessment in the BioMAP Diversity Plus: CASM3C Assay (AID 2283047); details: primary human coronary artery smooth muscle cells;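 further: sulforhodamine B total protein stain as relative cell number at 560 nm; sub-confluent cells exposed 48 h before staining; fitted both ways against DMSO so gain or loss of cell number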
[6] = read-out: Monokine induced gamma interferon (MIG), CXCL9 (gene 4283); assay: BSK_CASM3C_MIG: BioMAP Diversity Plus: CASM3C Assay for Monokine induced gamma interferon (MIG) Biomarker Activity (AID 2283048); details: primary human coronary artery smooth muscle cells; actives raise or lower the signal;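 further: MIG protein level measured by ELISA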
[7] = read-out: serum amyloid A (SAA), SAA1 (gene 6288); assay: BSK_CASM3C_SAA: BioMAP Diversity Plus: CASM3C Assay for serum amyloid A (SAA) Biomarker Activity (AID 2283049); details: primary human coronary artery smooth muscle cells; actives raise or lower the signal;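 further: SAA protein level quantified by ELISA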
[8] = BSK_CASM3C_SRB: Viability Assessment in the BioMAP Diversity Plus: CASM3C Assay (AID 2283050); details: primary human coronary artery smooth muscle cells;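 further: total protein by SRB staining as cytotoxicity measure in parallel cultures; cells exposed to compound for 24 h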
[9] = read-out: Thrombomodulin, THBD (gene 7056); assay: BSK_CASM3C_Thrombomodulin: BioMAP Diversity Plus: CASM3C Assay for Thrombomodulin Biomarker Activity (AID 2283051); details: primary human coronary artery smooth muscle cells; actives raise or lower the signal;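 further: thrombomodulin protein level measured by ELISA 24 h after dosing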
[10] = read-out: Tissue Factor, F3 (gene 2152); assay: BSK_CASM3C_TissueFactor: BioMAP Diversity Plus: CASM3C Assay for Tissue Factor Biomarker Activity (AID 2283052); details: primary human coronary artery smooth muscle cells; actives raise or lower the signal;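 further: cell surface tissue factor protein level read by ELISA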
[11] = read-out: Interferon-gamma inducible Protein 10 (IP10), CXCL10 (gene 3627); assay: BSK_hDFCGF_IP10: BioMAP Diversity Plus: hDFCGF Assay for Interferon-gamma inducible Protein 10 (IP10) Biomarker Activity (AID 2283053); details: primary human foreskin fibroblasts; actives raise or lower the signal
Summary of the method: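 Cells: human dermal foreskin fibroblasts. Exposure: 24 h post-dosing. Detection: IP-10 ELISA, with values expressed against DMSO controls and fitted in both directions.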

[12] = read-out: Urokinase-type plasminogen activator receptor (uPAR), PLAUR (gene 5329); assay: BSK_CASM3C_uPAR: BioMAP Diversity Plus: CASM3C Assay for Urokinase-type plasminogen activator receptor (uPAR) Biomarker Activity (AID 2283054); details: primary human coronary artery smooth muscle cells; actives raise or lower the signal;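 further: cell-surface uPAR protein level quantified by ELISA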
[13] = read-out: Vascular cell adhesion molecule 1 (VCAM1), VCAM1 (gene 7412); assay: BSK_CASM3C_VCAM1: BioMAP Diversity Plus: CASM3C Assay for Vascular cell adhesion molecule 1 (VCAM1) Biomarker Activity (AID 2283055); details: primary human coronary artery smooth muscle cells; actives raise or lower the signal;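 further: VCAM-1 protein level quantified by ELISA on the cells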
[14] = read-out: Collagen III, COL3A1 (gene 1281); assay: BSK_hDFCGF_CollagenIII: BioMAP Diversity Plus: hDFCGF Assay for Collagen III Biomarker Activity (AID 2283056); details: primary human foreskin fibroblasts; actives raise or lower the signal
Summary of the method: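 ELISA read-out of collagen III from human skin fibroblast cultures sampled 24 h post-dosing. Values were derived by bidirectional fitting relative to the DMSO vehicle control.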

[15] = read-out: Epidermal growth factor receptor (EGFR), EGFR (gene 1956); assay: BSK_hDFCGF_EGFR: BioMAP Diversity Plus: hDFCGF Assay for Epidermal growth factor receptor (EGFR) Biomarker Activity (AID 2283057); details: primary human foreskin fibroblasts; actives raise or lower the signal
Summary of the method: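 Dosing human primary skin fibroblasts, then measuring surface EGFR by ELISA at 24 h, gives the endpoint; gains and losses relative to DMSO were fitted in both directions.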

[16] = read-out: Interleukin-8 (IL8), CXCL8 (gene 3576); assay: BSK_hDFCGF_IL8: BioMAP Diversity Plus: hDFCGF Assay for Interleukin-8 (IL8) Biomarker Activity (AID 2283058); details: primary human foreskin fibroblasts; actives raise or lower the signal
Summary of the method: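 Cells used are human skin primary fibroblasts. Chemical is added, cultures run 24 h, then IL-8 is quantified by ELISA, and gain or loss versus DMSO control is fitted in both directions.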

[17] = BSK_hDFCGF_Proliferation: Cell Proliferation Assessment in the BioMAP Diversity Plus: hDFCGF Assay (AID 2283059); details: primary human foreskin fibroblasts;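 further: curves fitted for both rise and fall of signal versus DMSO baseline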
Summary of the method: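 Primary human foreskin fibroblasts, sub-confluent; […]; 10% TCA fix, 0.1% SRB stain, A560 total protein. Gain/loss fitted bidirectionally vs DMSO control.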

[18] = read-out: Macrophage colony-stimulating factor (MCSF), CSF1 (gene 1435); assay: BSK_hDFCGF_MCSF: BioMAP Diversity Plus: hDFCGF Assay for Macrophage colony-stimulating factor (MCSF) Biomarker Activity (AID 2283060); details: primary human foreskin fibroblasts; actives raise or lower the signal
Summary of the method: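 Primary human foreskin fibroblasts dosed with chemical; 24 h later, M-CSF quantified by ELISA; curves fitted in both directions vs DMSO negative control.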

[19] = BSK_hDFCGF_SRB: Viability Assessment in the BioMAP Diversity Plus: hDFCGF Assay (AID 2283061); details: primary human foreskin fibroblasts;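 further: cells exposed to compound for 24 h before the read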
Summary of the method: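 Readout is SRB absorbance at 560 nm, reflecting total protein in parallel cultures of human foreskin fibroblasts harvested 24 h after chemical dosing. Activity was fitted bidirectionally relative to DMSO.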

[20] = read-out: TIMP metallopeptidase inhibitor 1 (TIMP1), TIMP1 (gene 7076); assay: BSK_hDFCGF_TIMP1: BioMAP Diversity Plus: hDFCGF Assay for TIMP metallopeptidase inhibitor 1 (TIMP1) Biomarker Activity (AID 2283062); details: primary human foreskin fibroblasts; actives raise or lower the signal
Summary of the method: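 Human skin fibroblasts (primary), hDFCGF system; compound exposure 24 h; TIMP-1 by ELISA; bidirectional fit vs DMSO negative control; overt cytotoxicity by SRB in parallel wells.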

Cc1cc(SC2=C(O)C[C@@](CCc3ccc(N)cc3)(C(C)C)OC2=O)c(C(C)(C)C)cc1CO
outcome [1]: inactive
outcome [2]: inactive
outcome [3]: inactive
outcome [4]: inactive
outcome [5]: inactive
outcome [6]: inactive
outcome [7]: inactive
outcome [8]: inactive
outcome [9]: inactive
outcome [10]: inactive
outcome [11]: inactive
outcome [12]: inactive
outcome [13]: inactive
outcome [14]: inactive
outcome [15]: inactive
outcome [16]: inactive
outcome [17]: inactive
outcome [18]: inactive
outcome [19]: inactive
outcome [20]: inactive

C=CCCCCCCCCCCCC
outcome [1]: inactive
outcome [2]: inactive
outcome [3]: inactive
outcome [4]: inactive
outcome [5]: inactive
outcome [6]: inactive
outcome [7]: inactive
outcome [8]: inactive
outcome [9]: inactive
outcome [10]: inactive
outcome [11]: inactive
outcome [12]: inactive
outcome [13]: inactive
outcome [14]: inactive
outcome [15]: inactive
outcome [16]: inactive
outcome [17]: inactive
outcome [18]: inactive
outcome [19]: inactive
outcome [20]: inactive

CCCCC(CC)COP(=O)(OCC(CC)CCCC)OCC(CC)CCCC (stereo not given)
outcome [1]: inactive
outcome [2]: inactive
outcome [3]: inactive
outcome [4]: inactive
outcome [5]: inactive
outcome [6]: inactive
outcome [7]: inactive
outcome [8]: inactive
AC50 [9]: 7.89 µM (active)
outcome [10]: inactive
outcome [11]: inactive
outcome [12]: inactive
outcome [13]: inactive
outcome [14]: inactive
outcome [15]: inactive
outcome [16]: inactive
AC50 [17]: 7.49 µM (active)
outcome [18]: inactive
outcome [19]: inactive
outcome [20]: inactive

Oc1ccc(O)cc1
AC50 [1]: 9.58 µM (active)
AC50 [2]: 15.1 µM (active)
outcome [3]: inactive
outcome [4]: inactive
AC50 [5]: 25.7 µM (active)
outcome [6]: inactive
outcome [7]: inactive
outcome [8]: inactive
AC50 [9]: 10.7 µM (active)
outcome [10]: inactive
AC50 [11]: 20.6 µM (active)
outcome [12]: inactive
AC50 [13]: 9.44 µM (active)
AC50 [14]: 20 µM (active)
outcome [15]: inactive
AC50 [16]: 31.5 µM (active)
AC50 [17]: 0.465 µM (active)
AC50 [18]: 11.6 µM (active)
AC50 [19]: 12 µM (active)
AC50 [20]: 13.4 µM (active)

O=C(O)c1[nH]n(-c2ccc(S(=O)(=O)O)cc2)c(=O)c1N=Nc1ccc(S(=O)(=O)O)cc1
outcome [1]: inactive
outcome [2]: inactive
outcome [3]: inactive
outcome [4]: inactive
outcome [5]: inactive
outcome [6]: inactive
outcome [7]: inactive
outcome [8]: inactive
outcome [9]: inactive
outcome [10]: inactive
outcome [11]: inactive
outcome [12]: inactive
outcome [13]: inactive
outcome [14]: inactive
outcome [15]: inactive
outcome [16]: inactive
outcome [17]: inactive
outcome [18]: inactive
outcome [19]: inactive
outcome [20]: inactive

O=C1OC(c2ccc(O)cc2)(c2ccc(O)cc2)c2ccccc21
outcome [1]: inactive
outcome [2]: inactive
outcome [3]: inactive
outcome [4]: inactive
AC50 [5]: 28.2 µM (active)
outcome [6]: inactive
outcome [7]: inactive
outcome [8]: inactive
outcome [9]: inactive
outcome [10]: inactive
outcome [11]: inactive
outcome [12]: inactive
outcome [13]: inactive
AC50 [14]: 30.2 µM (active)
AC50 [15]: 20 µM (active)
outcome [16]: inactive
AC50 [17]: 28 µM (active)
outcome [18]: inactive
outcome [19]: inactive
outcome [20]: inactive

O=C1O[C@H]([C@H](O)CO)C(O)=C1O
outcome [1]: inactive
outcome [2]: inactive
outcome [3]: inactive
outcome [4]: inactive
outcome [5]: inactive
outcome [6]: inactive
outcome [7]: inactive
outcome [8]: inactive
outcome [9]: inactive
outcome [10]: inactive
outcome [11]: inactive
outcome [12]: inactive
outcome [13]: inactive
outcome [14]: inactive
outcome [15]: inactive
outcome [16]: inactive
outcome [17]: inactive
outcome [18]: inactive
outcome [19]: inactive
outcome [20]: inactive
